According to PubChem BioAssay AID1259415 (National Center for Advancing Translational Sciences (NCATS), 2018):
Where “and” joins values, the source holds several entries; their conditions need not be identical. Equal values may be shown once. About 18,000 (4.4%) of roughly 410,000 compounds were called active. Inconclusive results (about 7%) are left out. Cut-off read from the data, not from the text of the source: active = activity change below about -60%; inconclusive = no clear call, values can overlap the other calls; inactive = above about -39%. What follows is part of a selection rich in actives, with near analogues and random picks from the rest. Some structures have more than one record in an assay (separate samples or runs), and their calls can disagree.

Experiment: qHTS Assay for inhibitors of the human cytomegalovirus (HCMV)
Settings: HFF cells, HCMV-luciferase reporter, 72 h; at 57.5 µM; stronger effect = lower value
In short: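 After 16 h attachment at 37C, HFF cells received test compound and HCMV-luciferase (1 PFU/cell); reporter luminescence read 72 h later, data normalized against buffer-only and known inhibitor Salinomycin.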
% is set by controls: 0 for no effect and ±100 for the full control effect.

| SMILES | activity change, negative = inhibition |
| --- | --- |
| CC(=O)Nc1ccc(NC(=O)COC(=O)C2CCC(C(C)(C)C)CC2)cc1 (stereo not drawn) | -11.6% (inactive) |
| O=C(N/N=C/c1sc(N2CCCCC2)nc1-c1cccs1)c1cccnc1 | -80.6% (active) |
| Cc1cccc2c1-c1sc(C(=O)Nc3ccc(F)cc3F)cc1CO2 | -12.8% (inactive) |
| Cc1cc(NC(=O)CS(=O)(=O)c2cn(C)c3ccccc23)no1 | -74.2% (active) |
| CCc1ccc2oc(-c3ccc(NC(=O)c4cc5ccccc5o4)cc3)nc2c1 | 37.7% (inactive) |
| COc1ccccc1Nc1nc(N)nc(CSC(=S)N2CCOCC2)n1 | 37.2% (inactive) |
| COC(=O)c1ccc2nc(-c3ccc(Cl)cc3)c(Cc3cccc(F)c3)n2c1 | -17.1% (inactive) |
| CCCCn1c(=N)c(S(=O)(=O)c2ccccc2)cc2c(=O)n3cccc(C)c3nc21 | 12.5% (inactive) |
| Cc1c(NC(=O)CSc2cccc3cccnc23)c(=O)n(-c2ccccc2)n1C | -83.5% (active) |
| Cc1ccc(S(=O)(=O)NCCC(=O)OCC(=O)N(C)c2ccccc2)cc1 | 2.56% (inactive) |
| Cc1ccc2c(=O)cc(C(=O)Nc3sc4c(c3C(=O)NCc3cccnc3)CCCC4)oc2c1 | -0.307% (inactive) |
| CC1CCN(C(=O)Cn2c(=O)n(-c3ccc(Cl)cc3)c(=O)c3c4c(sc32)CCC4)CC1 | 3.05% (inactive) |
| COc1cc(/C=C/CNC[C@H]2O[C@@H](n3cnc(C(N)=O)n3)[C@H](O)[C@@H]2O)ccc1O | -3.95% (inactive) |
| O=C(CCc1ccccc1)NCc1ccc2c(c1)CCN2C(=O)c1ccccc1 | -7.19% (inactive) |
| COc1ccc2c(c1)c(C(=O)N/N=C/c1cccs1)c(C)n2C | -14.7% (inactive) |
| CCc1ccc(N(CC)C(=O)CCn2cnc3onc(-c4ccc(F)cc4)c3c2=O)cc1 | 4.29% (inactive) |
| CC1(C(=O)Nc2cccnc2)Cc2c(-c3ccccc3)ccnc2O1 (stereo not drawn) | -18.2% (inactive) |
| COc1cccc(CNC(=O)CCC(=O)N2CC3CCCN3c3ccccc32)c1 (stereo not drawn) | -5.74% (inactive) |
| COc1cc2c(cc1OC)C(c1cccc([N+](=O)[O-])c1)=NCC2 | 54.4% (inactive) |
| O=C(c1ccco1)N(Cc1nc2ccccc2c(=O)[nH]1)C1CCCC1 | -0.921% (inactive) |
| O=[N+]([O-])c1cc(-c2nc(-c3ccccc3)no2)ccc1NCc1ccco1 | 82.5% (inactive) |
| CC(C)N1C(=O)N(c2ccccc2)C(C)(O)CC1(C)C (stereo not drawn) | -26.6% (inactive) |

| SMILES | activity change, negative = inhibition |
| --- | --- |
| O=C(NC1CC(=O)N(c2ccc(F)cc2)C1)c1cccs1 (stereo not drawn) | 70.7% (inactive) |
| Cc1ccc(-c2nc(CS(=O)(=O)CC(=O)NCc3ccccc3Cl)c(C)o2)cc1 | -14.3% (inactive) |
| Cc1n[nH]c(=O)c2c(NC(=O)CSc3ccccc3F)oc(C)c12 | -30.8% (inactive) |
| CN(c1cccc(NC(=O)Nc2ccc(Cl)cc2)c1)S(C)(=O)=O | -81.1% (active) |
| CCOC(=O)c1c(NC(=O)CSc2nnc(CNc3ccc(C)cc3C)o2)sc(C)c1C | 3.08% (inactive) |
| Cc1ccc(S(=O)(=O)c2nnn3c2nc(N2CCN(c4ccccc4F)CC2)c2cc(Cl)ccc23)cc1C | 11.3% (inactive) |
| Cc1ccc(S(=O)(=O)N2C[C@H]3n4c(=O)ccc(=O)n4C[C@H](OC(=O)NC4CCCC4)[C@@]3(O)C2)cc1 | -24.9% (inactive) |
| CC(=O)N1c2ccc(S(=O)(=O)N3CCCC(C(=O)Nc4cccc(Cl)c4)C3)cc2CC1C (stereo not drawn) | -62.5% (active) |
| COc1ccc(Nc2cc(C(=O)NCCCN(C)c3ccccc3)c3ccccc3n2)c(OC)c1 | -2.95% (inactive) |
| COc1ccc(NC(=O)CCCN2C(=O)C(c3ccccc3)Oc3cccnc32)cc1 (stereo not drawn) | 37.1% (inactive) |
| O=C(CSc1nc2c(c(=O)[nH]1)CN(Cc1ccc3c(c1)OCO3)CC2)Nc1cc(F)ccc1F | -1.41% (inactive) |
| CCOc1cc(-c2nnc(SCC(=O)NC3CCCC3)nc2-c2ccc(OC)c(OCC)c2)ccc1OC | 24.6% (inactive) |
| CCOc1ccc(-n2nc3ccc(NC(=O)c4ccc(OC)c(Cl)c4)cc3n2)cc1 | 1.85% (inactive) |
| O=C(Nc1ccc(N2CCN(C(=O)c3ccccc3)CC2)c(Cl)c1)c1ncn[nH]1 | -25.4% (inactive) |
| Cc1ccc2nc(-c3ccc(O)cc3)c(Nc3ccc4c(c3)OCO4)n2c1 | 27.1% (inactive) |
| N#Cc1nc(/C=C/c2ccc(F)cc2)oc1NC1CCCCC1 | -16.7% (inactive) |
| Cn1c(=O)oc2cc(S(=O)(=O)CCC(=O)NCCc3ccc(Cl)cc3)ccc21 | 11.3% (inactive) |
| CCN(CC)S(=O)(=O)c1ccc(C(=O)N2CCN(C3=NS(=O)(=O)c4ccccc43)CC2)cc1 | -15.4% (inactive) |
| Cc1cc2c(cc1C)[n+](C)cn2CC(O)COCC1CC=CCC1 (stereo not drawn) | -71.1% (active) |
| Cc1cccc(-n2ccnc2SCC(=O)Nc2cc(C(F)(F)F)ccc2Cl)c1 | -18.2% (inactive) |
| CCC(=O)Nc1cccc(NC(=O)CSc2nnc(-c3ccc(NS(C)(=O)=O)cc3)n2C)c1 | -2.35% (inactive) |
| Cc1ccc(C)c(CNC(=O)c2cc3ccccn3n2)c1 | 7.66% (inactive) |

| SMILES | activity change, negative = inhibition |
| --- | --- |
| Cc1ccc(C(=O)NC23CC4CC(CC(C4)C2)C3)c(Cl)c1 | 20.9% (inactive) |
| C/C(CCc1ccccc1)=N\NC(=O)c1ccc(CN2CCOCC2)cc1 | -12.4% (inactive) |
| CCOC1=C2[C@@H](CN(S(=O)(=O)c3ccc(C)cc3)[C@H]2c2ccccc2F)[C@H]2C(=O)N(Cc3ccccc3)C(=O)[C@H]2C1 | -19.7% (inactive) |
| Cc1ccc2nc(-c3ccc(Br)cc3)cn2c1 | -89.7% (active) |
| O=C(Nc1ncc2c(n1)-c1ccccc1OC2)c1ccc(Cl)cc1 | 16.2% (inactive) |
| Nc1nnn(CC(=O)N/N=C/c2ccccc2)n1 | -9.02% (inactive) |
| COc1cccc(CNS(=O)(=O)c2ccc3c(c2)CC(C)N3C(=O)C2CCC2)c1 (stereo not drawn) | -33.4% (inactive) and -60.7% (active) |
| Cc1ccccc1CNC(=O)C(=O)NCC(c1cccs1)S(=O)(=O)c1cccs1 (stereo not drawn) | -7.75% (inactive) |
| O=C(c1ccc(C(F)(F)F)cc1)N1CCC(c2nc(-c3ccc(S(=O)(=O)N4CCCC4)cc3)no2)CC1 | -39.7% (inactive) |
| CC(C)CN(CC(C)C)C(=O)CN1c2cccc3cccc(c23)S1(=O)=O | 51.7% (inactive) |
| COC(=O)c1cnc(N2CCN(c3ccccc3OC)CC2)c2ccccc12 | -6.88% (inactive) |
| O=C(/C=C/Sc1ncn[nH]1)c1ccc(Cl)cc1 | -76.4% (active) |
| CC(C)(CSc1nncn1/N=C/c1ccco1)NS(=O)(=O)c1ccc(Cl)cc1 | -28.3% (inactive) |
| Cc1ccc(CNC(=O)CCCNC(=O)c2ccc(Cl)cc2)n1C | 43.4% (inactive) |
| N#Cc1ccc(CSc2ncccn2)cc1 | 4.06% (inactive) |
| Cc1cc(C)n(-c2nc(SCC(=O)N3CCCC3)c3c4c(sc3n2)CCCC4)n1 | -63.6% (active) |
| O=C(NC1CCCCC1)c1ccc2c(c1)N(Cc1ccc(Cl)cc1)C(=O)c1ccccc1S2=O (stereo not drawn) | 8.53% (inactive) |
| O=C(NCc1ccco1)c1cccc(-c2ccc3nncn3c2)c1 | 15.7% (inactive) |
| COc1ccc(CCn2c(O)c(C=NC3CC3)c(=O)[nH]c2=O)cc1OC | -4.78% (inactive) |
| O=C1/C(=C/c2ccc(F)cc2)SC(=S)N1CCCC(=O)N1CCCCC1CCO (stereo not drawn) | -100% (active) |
| Cc1ccc(OCC(=O)Nc2ccc(C(=O)O)cc2NC(=O)COc2ccc(C)c(C)c2)cc1C | -98.3% (active) |
| CCCCCOC(=O)C1=C(C)Nc2nnnn2C1c1ccc(OC)c(OC)c1OC (stereo not drawn) | 13.7% (inactive) |

| SMILES | activity change, negative = inhibition |
| --- | --- |
| Cc1nnc2n1N=C(c1ccc3c(c1)NC(=O)CO3)CS2 | 58.6% (inactive) |
| Cc1ccc2nc(COc3ccccc3NC(=O)Nc3ccc(F)c(Cl)c3)cc(=O)n2c1 | 9.77% (inactive) |
| O=C(NC(=S)NC1CCSC1=O)c1ccccc1F (stereo not drawn) | -2.85% (inactive) |
| COc1ccc(C(=O)N2CCC(c3nc4ccccc4o3)CC2)cc1 | 43.5% (inactive) |
| COc1ccc(Nc2cc(C)nc(-n3nc(C)cc3C)n2)cc1 | -84.3% (active) |
| Cc1ccc(-c2nnc3c4ccccc4c(C)nn23)cc1NC(=O)c1cccc(Br)c1 | 35.9% (inactive) |
| O=C(CCCC(=O)N(CC(=O)NC1CCCC1)Cc1ccccc1Cl)Nc1ccccn1 | -99.6% (active) |
| O=C(CCN1CCCO1)N1CCCC(N2CCN(c3cccc(C(F)(F)F)c3)CC2)C1 (stereo not drawn) | 69.3% (inactive) |
| CCOc1ccc(N2C(=O)CN(c3cccc4ccccc34)C2=S)cc1 | 28.1% (inactive) |
| CCc1ccc(S(=O)(=O)n2ccnc2)cc1 | -4.04% (inactive) |
| CC(=O)Nc1ccc(NC(=O)CCN2C(=O)C3CC=CCC3C2=O)cc1 (stereo not drawn) | 19.5% (inactive) |
| COc1ccc(-c2nc3sc(CCNC(=O)C(C)(C)C)c(C)n3n2)cc1 | -21.2% (inactive) |
| CCOc1cc(C2c3c(-c4ccc(Br)cc4)n[nH]c3C(=O)N2c2ccc(Cl)cc2)ccc1O (stereo not drawn) | -106% (active) |
| CCC[C@H]1[C@@H](NS(=O)(=O)c2ccc(F)cc2)CC[C@@]23CCCN2C(=O)CCC[C@@H]13 | -4.65% (inactive) |
| COC(=O)N(NC(=O)C(O)(C(C)C)C(C)C)c1ccccc1 | 2.98% (inactive) |
| CCOC(=O)c1ccccc1NC(=O)c1sc2nc(-c3ccc(F)cc3)cn2c1C | -4.65% (inactive) |
| O=C(CN1CCN(c2ccccc2O)CC1)NC(=O)NCc1ccccc1 | -4.33% (inactive) |
| O=C(Cn1nc(C(F)(F)F)c2c1CCCC2)Nc1ccc(Cl)cc1 | -105% (active) |
| O=C(C1CCC1)N1CCc2cc(S(=O)(=O)NCc3cccnc3)ccc21 | -32% (inactive) |
| COc1ccc(NC(=O)Cn2c(=O)n(Cc3ccc(C(=O)NCc4ccccc4Cl)cc3)c(=O)c3ccccc32)cc1 | -25.8% (inactive) |
| COc1ccccc1N1CC(C(=O)Nc2nnc(SCC(=O)NC(C)C)s2)CC1=O (stereo not drawn) | 45.2% (inactive) |
| CN(O)C(=S)c1ccccc1 | -97.9% (active) |
